Compound activity (PubChem)
TDP1 cell CPT: qHTS for Inhibitors of human tyrosyl-DNA phosphodiesterase 1 (TDP1): qHTS in cells in presence of CPT; chicken DT40 Tdp1-/-;hTDP1 cells + 20 nM CPT, ATP luminescence, 48 h; Potency, µM (titrated, usually from 46.2 µM), without a hit: top-dose activity change, negative = growth inhibition, hits mostly inhibitors; 12% of 420,000 active; also: potency is read from the fitted curve at half-maximal effect; nearly all actives have a fitted effect of over 55% in size
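Chicken DT40 Tdp1-/- cells stably complemented with human TDP1 were seeded at 400 cells/well in medium containing 20 nM camptothecin, exposed to pin-transferred compounds, and grown at 37 °C for at least 48 hr. Viability was read as ATP luminescence.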
RORgamma inh: qHTS for inhibitors of ROR gamma transcriptional activity | Nuclear receptor ROR-gamma (Mus musculus), P51450 | Drosophila S2 Gal4-RORgamma UAS-luciferase reporter, 20 h | Potency, µM (titrated, usually from 53.6 µM), without a hit: top-dose activity change, negative = inhibition, actives largely listed as inhibitors | 5.4% of 310,000 active; also: potency is read from the fitted curve at half-maximal effect; nearly all actives have a fitted effect of over 60% in size
Target sequence (P51450 whole entry, looked up, the tested form may be a part): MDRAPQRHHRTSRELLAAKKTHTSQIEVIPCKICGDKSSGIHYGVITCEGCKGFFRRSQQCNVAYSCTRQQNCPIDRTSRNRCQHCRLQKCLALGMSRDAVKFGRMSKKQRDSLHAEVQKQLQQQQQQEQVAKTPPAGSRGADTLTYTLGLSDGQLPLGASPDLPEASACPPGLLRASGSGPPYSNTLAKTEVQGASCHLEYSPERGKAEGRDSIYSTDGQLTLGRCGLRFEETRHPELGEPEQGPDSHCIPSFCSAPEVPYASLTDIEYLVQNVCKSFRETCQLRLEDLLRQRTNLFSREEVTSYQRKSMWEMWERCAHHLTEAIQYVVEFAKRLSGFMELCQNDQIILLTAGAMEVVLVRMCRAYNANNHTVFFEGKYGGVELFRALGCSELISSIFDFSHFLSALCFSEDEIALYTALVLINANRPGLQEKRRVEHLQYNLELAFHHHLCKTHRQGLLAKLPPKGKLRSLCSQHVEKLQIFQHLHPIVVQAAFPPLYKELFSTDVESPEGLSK
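Compounds are pin-transferred onto Drosophila Schneider cells expressing a copper-inducible Gal4–ROR gamma transactivation domain fusion. After 1 hr, copper sulfate is added to 700 uM final; luciferase is read 20 hr later.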
TDP1 cell noCPT: qHTS for Inhibitors of human tyrosyl-DNA phosphodiesterase 1 (TDP1): qHTS in cells in absence of CPT; DT40 Tdp1-/- hTDP1 cells, no CPT, ATP luminescence, 48 h; 15% of 420,000 active; Potency, µM (titrated, usually from 46.2 µM), inactives show at the top dose activity change, negative = growth inhibition, most hits filed as inhibitors; also: potency is read from the fitted curve at half-maximal effect; nearly all actives have a fitted effect of over 55% in size
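Cells were dispensed at 400 per well, compounds added by pin tool, plates incubated ≥48 hr at 37 °C, then CellTiter-Glo added for 30 min at room temperature before luminescence reading. Line: DT40 Tdp1-/- complemented with hTDP1; camptothecin omitted.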
LDHA inh: qHTS assay for inhibitors of human lactate dehydrogenase. 0.15% of 480,000 active. AID 1347041, 2019. activity change, % (values are at about 110 or 230 µM). L-lactate dehydrogenase A chain (Homo sapiens), P00338. purified LDHA, NADH/diaphorase-resazurin fluorescence; stronger effect = lower value; in the data active = activity change below about -30%; inconclusive = mostly about -25% to -30%;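 also: plate controls were DMSO wells for no effect and wells without enzyme for full effect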
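LDH5 2 nM; NADH 0.06 mM, pyruvate 0.2 mM; 200 mM Tris pH 7.4, EDTA, Tween-20; 5 min RT. Detection: diaphorase 0.133 mg/mL + resazurin 37 µM, fluorescence ex540/em590 at 0 and 20 min; normalized to enzyme-free and DMSO wells.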
Gal4-VP16 FLuc: VP16 counterscreen qHTS for inhibitors of ROR gamma transcriptional activity; Drosophila S2 Gal4-VP16 UAS-luciferase, luminescence, 20 h; Potency, µM (highest dose often 53.6 µM), for inactives: top-dose activity, negative = inhibition, most hits filed as inhibitors; 3.5% of 310,000 active; AID 2546, 2010;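 also: Gal4-VP16 expression switched on by copper sulfate through the metallothionein promoter; potency is read from the fitted curve at half-maximal effect; nearly all actives have a fitted effect of over 50% in size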
IL-1B inflam inh: qHTS for Inhibitors of Inflammasome Signaling: IL-1-beta AlphaLISA Primary Screen; THP-1 LPS/ATP IL-1B secretion, AlphaLISA, 16 h; stronger effect = lower value; activity change, % at 57.5 µM; 4.7% of 360,000 active; AID 743279, 2014; in the data active = activity change below about -50%; inconclusive = mostly about -30% to -49%
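Secreted IL-1B measured by AlphaLISA bead assay after 16 h compound exposure of THP-1 cells; compounds (final up to 57.5 uM) added 1 h before LPS (250 ng/mL) and ATP (1.25 mM) stimulation; lower signal means less secretion.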
Numbers without * were called inactive; ? = inconclusive; . = no result given; [ ] = remark or other dose. Shown are actives, neighbours in structure and some others; about 18% of the full set was active somewhere. Unless noted, calls follow the shape of the dose curve; as a rule, active = well fitted curve in the direction sought with a large enough effect; inconclusive = small, poorly fitted or top-dose-only effect, or another doubt; inactive = no such curve, though single readings can be large; an effect the other way counts as inactive or inconclusive. Unless noted, % is scaled to controls: 0 for no effect and ±100 for the full control effect.

SMILES | TDP1 cell CPT | RORgamma inh | TDP1 cell noCPT | LDHA inh | Gal4-VP16 FLuc | IL-1B inflam inh
COc1ccc(C(=O)COC(=O)c2c(Cl)cccc2Cl)c(OC)c1 | . | . | . | 6 | . | .
COC(=O)C(C)N1C(=O)S/C(=C/c2cccs2)C1=O (stereo not drawn) | . | . | . | 1 | . | .
CCc1cccc(NC(=O)c2ccc3c(c2)c(C)c(C)n3Cc2ccc(F)cc2)c1 | 15µM* | . | ? | -5 | . | .
CCc1ccc(Sc2cc(C(=O)NCCCN3CCC(C)CC3)c3ccccc3n2)cc1 | 16µM* | . | 16µM* | 6 | . | .
COc1ccc(S(=O)(=O)Nc2ccc(Nc3cc(N4CCCC4)nc(C)n3)cc2)cc1C | . | . | . | 1 | . | .
Cc1ccc(SC(C)C(=O)Nc2cccc(F)c2)cc1 (stereo not drawn) | . | . | . | 13 | . | .
CCOc1ccc(C(C)=O)cc1COC(=O)c1ccccc1C(=O)N(C)Cc1ccccc1 | 18µM* | . | 7.3µM* | -5 | . | ?
Cc1ccc(NC(=O)CN(C)CC(=O)Nc2cccc(F)c2)cc1S(=O)(=O)N1CCCCCC1 | ? | 4% | ? | -15 | 7% | -77*
COC(=O)c1ccc(Oc2c(Cl)cccc2[N+](=O)[O-])cc1 | -25% | 7.9µM* | -20% | -5 | -28% | 2
CCN1CCN(c2nc3ccccc3nc2NS(=O)(=O)c2ccccc2)CC1 | . | . | . | 8 | . | .
CCN(CC)CCCOC(=O)c1ccccc1 | . | . | . | 4 | . | .
CCOc1ccc(-n2nnc3c(=O)n(Cc4nc(-c5ccccc5Br)no4)cnc32)cc1 | . | . | . | -5 | . | .
N#CC1=C(N)Oc2n[nH]c(-c3cccs3)c2C1c1cccs1 (stereo not drawn) | ? | -7% | -28% | 6 | -4% | -91*
O=CC1=C(c2ccccc2)SC(c2ccccc2)C(Cc2ccccc2)=C1 (stereo not drawn) | . | . | . | 1 | . | .
COc1cc(/C(C#N)=C/c2ccccc2)c([N+](=O)[O-])cc1OC | -25% | ? | ? | -2 | -30% | -83*
COc1ccc(N2C(=O)CC(Sc3n[nH]c(-c4cccc(C)c4)n3)C2=O)cc1 (stereo not drawn) | 0.92µM* | 23% | 3.7µM* | -2 | ? | -30
Cc1c(OCC(F)(F)F)ccnc1CSc1nc2ccccc2[nH]1 | ? | 18% | 23µM* | -3 | -18% | ?
Cc1ccc(OC(=O)c2ccc(S(=O)(=O)N(C)C)cc2)c(-n2nc3ccccc3n2)c1 | -10% | 21% | -18% | -7 | 2% | -22
Cc1cccc(CSc2cn(CC(=O)N3CCCC3)c3ccccc23)c1 | 26µM* | . | 16µM* | 7 | . | .
Cc1ccc(C(=O)N/N=C/c2c(O)ccc3ccccc23)cn1 | 3.3µM* | 5µM* | 2.9µM* | 4 | 7.1µM* | 95
Cc1csc(NC(=S)NC(=O)c2ccccc2)n1 | ? | 2µM* | 18µM* | -16 | 3.2µM* | 19
Cc1cc(O)c(-c2cc(O)c(C)cc2O)cc1O | 5.2µM* | 7.1µM* | 3.3µM* | 64 | ? | -99*
CC(C)(C)c1ccc(NC(=O)CCc2c[nH]c3ccccc23)cc1 | . | . | . | 11 | . | .
CCc1cc(C(=O)Nc2nc(-c3ccccn3)cs2)sc1C | 4.6µM* | . | 2.9µM* | 5 | . | 114
COCCNC(=O)c1sc2ncccc2c1-n1c(C)ccc1C | 18µM* | . | ? | 2 | . | .
SMILES | TDP1 cell CPT | RORgamma inh | TDP1 cell noCPT | LDHA inh | Gal4-VP16 FLuc | IL-1B inflam inh
Cc1ccc(NC(=S)NCc2ccccc2Cl)cc1 | . | . | . | 10 | . | .
COC(=O)Cn1c(=O)c2c(nc(-n3nc(C)cc3C)n2CCc2ccccc2)n(C)c1=O | . | . | . | 3 | . | .
Cc1ccc(OCCCCN(C)Cc2ccccc2)c(Br)c1 | 23µM* | 0% | 18µM* | -10 | 7% | -98*
CCc1ccc(S(=O)(=O)c2nnn(-c3cccc(C)c3)c2N)cc1 | 21µM* | . | 15µM* | -4 | . | .
CCOCCn1ccc2c(OCC(=O)Nc3ccc(OC)c(OC)c3)cccc2c1=O | 15µM* | . | 10µM* | -6 | . | 15
CC(C)c1ccc(NC(=O)C2CCCN(S(=O)(=O)c3ccc4[nH]c(=O)ccc4c3)C2)cc1 (stereo not drawn) | 12µM* | . | -24% | -5 | . | .
O=C(Cn1ncc2c3ccccc3n(Cc3ccc(Cl)cc3)c2c1=O)N1CCCCCC1 | 13µM* | . | 10µM* | -8 | . | .
Cc1ccc(OCCC(=O)N2CCN(S(=O)(=O)c3ccc(C)s3)CC2)cc1 | . | . | . | -5 | . | .
Cn1nc(C(=O)OCc2nc(-c3ccc(Cl)cc3)no2)c2ccccc21 | . | . | . | 8 | . | .
CC(=O)[C@@]1(O)CCC2C3CC[C@H]4C[C@@H](O)CC[C@]4(C)C3CC[C@@]21C (stereo partly drawn) | 7% | . | -6% | -10 | . | 9
O=C(CCCc1nc(-c2ccccc2)no1)Nc1cccc(S(=O)(=O)N2CCOCC2)c1 | . | . | . | 1 | . | .
COc1ccc2c(C)c(CC(=O)NC3CCCC3)c(=O)oc2c1OC | . | . | . | -7 | . | .
CCn1c(C(=O)N2CCCC(C(=O)N3CCOCC3)C2)cc2ccccc21 (stereo not drawn) | . | . | . | -5 | . | .
Cn1ccnc1C1CCCCN1Cc1nc(-c2ccc3c(c2)OCO3)no1 (stereo not drawn) | 0% | ? | -8% | 3 | -10% | 2
Cc1cccc(OCCSc2nc3c([nH]2)c(=N)ncn3Cc2ccccc2)c1 | 21µM* | ? | 16µM* | -5 | 8% | -7
CC1CCc2c(sc(/N=C/N(C)C)c2C#N)C1 (stereo not drawn) | ? | ? | -20% | 1 | 10% | -63*
CCOc1ccc(C=NNC(=O)c2cccc3ccccc23)cc1OCC | ? | . | 18µM* | -3 | . | 7
